We go through 40 compounds from PubChem BioAssay (NCI).

The structures appear in SMILES notation. About 83,000 compounds went through this panel and 20% of them were active in at least one assay; those are over-represented in the sample as a whole.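 Plates (96-well) were seeded with cells, treated with compound at one concentration, and incubated for 48 hours before percent growth was determined.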 Active and inactive are the calls of the source. Rule for the calls: active = growth percent below 10; inactive = the rest.

The test system of this test is MDA-MB-468 breast. As to the kind of experiment: NCI-60 one-dose screen, 48 h (100 = growth as untreated, 0 = no growth, -100 = all killed). The conditions noted are these: 10 µM unless noted.
For the compound `COc1ccc(CCN=Cc2ccc(Cl)cc2)cc1OC`, the growth was 117% (inactive). On to `NC(=O)c1ccccc1NC(=O)c1ccccc1Cl`, for which the growth is 125% (inactive).

On to `Nc1c(C(=O)Nc2cccc([N+](=O)[O-])c2)sc2nc3c(cc12)C(O)CCC3` (stereo not given), for which the growth is 53.5% (inactive).

As to `O=C1N/C(=N/O)S/C1=C/c1cn(-c2ccccc2)nc1-c1ccccc1`, the growth is 84.6% (inactive). Regarding `O=[N+]([O-])c1ccc(Sc2nc(Cl)nc(NC3CCCC3)n2)cc1`, the growth was -46.5% [100 µM] (active). The figure for `COc1ccc(/C=C2/CN(C(=O)c3ccc(C)cc3)C/C(=C\c3ccc(OC)cc3)C2=O)cc1` is 74.1% (inactive). For the compound `O=C(O)c1ccccc1C(=O)c1ccc(I)cc1`, the growth is 108% (inactive). The figure for `CC(C)(CCN=C(N)Nc1ccccn1)c1ccc(C(F)(F)F)cc1` is 3.96% (active); for `[O-]c1c[n+](-c2ccc(Cl)cc2)no1` it is 98.7% (inactive). Take `COc1cc(OC)c(S(N)(=O)=O)cc1C(=O)/C=C/c1ccccc1`: the growth was -43.4% (active). The result for `CN1CCN(c2ccc(-c3cc4c(Nc5ccc(F)c(Cl)c5)ncnn4c3)cn2)CC1` reads 70.1% (inactive).

For `COc1ccc(C2c3ccccc3NC(=O)N2C2CCN(C)CC2)c(OC)c1` (stereo not given), the growth is 88.3% (inactive). The figure for `COc1ccc(-n2ncc3c4nc(OC)c(S(=O)(=O)c5ccccc5)cc4ccc32)cc1` is 51.9% (inactive); for `O=C1OC(/C=C/c2ccccc2)=NC/1=C/c1ccccc1[N+](=O)[O-]` it is 101% (inactive); for `COC(OC)c1ccccc1` it is 107% (inactive). The figure for `COc1cc(C(N)=O)cc(OC)c1OC` is 103% (inactive); for `COc1cc(COC(=O)CCCCC[P+](c2ccccc2)(c2ccccc2)c2ccccc2)c(OC)c2c1OCO2` it is -2.4% (active); for `CSc1nc(Nc2cccc(NC(=O)/C(C#N)=C/c3c(Cl)cccc3Cl)c2)c(C#N)c(-c2cccc([N+](=O)[O-])c2)n1` it is 36.9% (inactive). The result for `c1coc(-c2c3ccc(=[N+]4CCCCC4)cc-3oc3cc(N4CCCCC4)ccc23)c1` reads -88.6% (active); that for `CCN(CC)c1ccc(CN(CC(=O)c2ccc(Cl)c(Cl)c2)Cc2ccccc2)cc1`, 91.9% (inactive); that for `Cc1ccc(S(=O)(=O)c2c(COC(=O)c3cccc(C)c3)c(-c3ccccc3)nn2C)cc1`, -83.9% (active). On to `COCCCNc1nc(NC(=O)c2cc(OC)cc(OC)c2)cc(-c2cccnc2)n1`, for which the growth was 94.8% (inactive). In the case of `C=C1C(=O)O[C@H]2[C@H]1CC/C(COC(=O)NCc1c[nH]c3ccc(OC)cc13)=C\CC[C@@]1(C)O[C@@H]21`, the growth was -27.8% (active). The figure for `O=c1[nH]nc(-c2ccc(Br)cc2)cc1Cc1ccc(O)cc1` is 107% (inactive); for `O=S(=O)(c1ccc(NCSc2nc3ccccc3s2)cc1)c1ccc(NCSc2nc3ccccc3s2)cc1` it is 95.8% (inactive); for `CCOC(=O)C1=C(Nc2ccc(Br)cc2)C(=O)N(CC)C1` it is 101% (inactive).

Consider `COc1cc(/C=C2\CCCC3=C2NC(N)=NC3c2cc(OC)c(OC)c(OC)c2)cc(OC)c1OC` (stereo not given), for which the growth is -70.9% (active). The figure for `CN1CCn2c(c(Sc3ccc(C(=O)NO)cc3)c3ccccc32)C1=O` is -39.2% (active). As to `O=C(O)CC1=CCCCC1`, the growth was 102% (inactive).

`CCOC(=O)[C@H](CSSc1ncnc2cc[nH]c12)NC(=O)[C@@H](C)c1ccc2cc(OC)ccc2c1`: the growth was 5.8% (active). The figure for `CN1CCc2c(sc3ncnc(N/N=C/c4ccc(Cl)c(Cl)c4)c23)C1` is -26.6% (active); for `CC(C)(C)c1ccc(C(=O)Nc2nc3ccc(O)cc3s2)cc1` it is 18.6% (inactive). The result for `Cc1cc(C)c(C=O)c(C)c1` reads 94.1% (inactive); that for `C=C1C(=O)O[C@H]2[C@H]1CC/C(COC(=O)C(=O)c1c[nH]c3ccc(Cl)cc13)=C\CC[C@@]1(C)O[C@@H]21`, -67.3% (active). For the compound `Cc1cccc(C[C@H](NC(=O)Nc2ccc(Cl)cc2F)C(=O)N[C@@H]2C(=O)N3C[C@H](O)C[C@H]3C(=O)N3CCN(C)C[C@H]3C(=O)N[C@@H](C)C(=O)N3C[C@H](C)C[C@H]3C(=O)O[C@H]2C)c1`, the growth is 15.7% (inactive). The figure for `O=C(Nc1ccc(-n2ccc3c(NC(=O)c4ccccc4)ncnc32)cc1)Nc1ccc(Cl)c(C(F)(F)F)c1` is -56.3% (active).

Consider `CC1Cc2c(N(C)C)ncnc2N(C)c2ccc(Cl)cc21` (stereo not given), for which the growth was 28.7% (inactive). The result for `CCCCCCCCCCCC[n+]1ccccc1` reads -23.6% (active); that for `CC(CNC(Cc1ccccc1)c1ccccc1)NC(Cc1ccccc1)c1ccccc1` (stereo not given), 14.5% (inactive); that for `Cc1[nH]cnc1/C=C1\SC(N2CCCCC2)=NC1=O`, 101% (inactive).
